The structures appear in SMILES notation. Records with an inconclusive call do not appear. The source made the active and inactive calls. Calls follow the shape of the dose curve; as a rule, active = well fitted inhibition curve with a large enough effect; inconclusive = small, poorly fitted or top-dose-only effect; inactive = no such curve, though single readings can be large or run the other way.
Potency is read from the fitted curve at half-maximal effect.

The experiment in a line: Acumen qHTS Assay for Inhibitors of the mTORC1 Signaling Pathway in MEF (Tsc2-/-, p53-/-) Cells: Hit Validation. Also: nearly all actives have a fitted effect of over 65% in size. Conditions: Acumen imaging; activity change, negative = inhibition: at 37.3 µM (top of the series). The source says:
The mammalian target of rapamycin (mTOR) is an intracellular serine/threonine kinase Aberrant regulation of mTOR signaling plays a causative role in a number of human diseases, including cancer, benign tumors such as lymphangioleiomyomatosis (LAM) and Tuberous Sclerosis Complex (TSC), and metabolic diseases such as diabetes and obesity. This project aims to identify inhibitors of ribosomal protein S6 (rpS6) phosphorylation. The phosphorylation of rpS6 is a key event downstream of mTOR activation. The assay uses a phospho-specific antibody of phospho-rpS6 to detect inhibitors of mTOR activation. Mutations in the Tsc1 and Tsc2 genes are the underlying genetic lesions responsible for TSC, causing constitutive activation of the mTORC1 pathway and leading to profound effects on cell metabolism. Aberrant metabolism in cancer has recently received significant attention as a target to develop therapeutic agents in the treatment of cancer.1 As Tsc2-/- cells have lost the ability to respond to energy and growth factor deprivation, these cells are unable to properly down regulate cellular biosynthetic processes in response to metabolic stress, and are thus extremely sensitive to glucose deprivation-induced death.2 A central goal of this project is to explore the unique cell survival and metabolic properties of cells with Tsc1 or Tsc2 by screening for compounds that selectively target the Tsc2-/- MEFs by screening both Tsc2-/- and WT MEF cell lines. We hope to better understand these aspects of TSC physiology in order to exploit them for therapeutic benefit.
NIH Molecular Libraries Probe Production Centers Network [MLPCN]
NIH Chemical Genomics Center [NCGC]
Assay Submitter (PI): Blenis, John; Harvard University
For quantitative high throughput analysis of mTORC1 signaling, we developed a cell-based assay for immuno-fluorescence based detection of rpS6 phosphorylation on the Acumen Explorer that will be used a platform for the primary small molecule screen. Mouse embryonic fibroblasts (MEFs) are cultured in 1536-well plates using DMEM + 10% FBS. Twenty-four hrs after plating, test compounds (solubilized in DMSO) are delivered and incubated with the cells for 24 hrs at 37 degree Celsius. Following the incubation, media with compound is aspirated and the cells are fixed in 4% paraformaldehyde (PFA) containing PBS + 0.2% TX-100. Next, PFA is aspirated, cells are washed two times with PBS plus 0.2% TX-100 and the cells are blocked for 1 hr at room temperature (blocking buffer: LiCOR Blocking Buffer plus 0.2% TX-100). This is followed by aspiration and staining with Alexa-488 conjugated-phospho-rpS6 Ser235/236 antibody for 2 hours at room temperature (Cell Signaling Technology # 4803, 1:50 dilution in blocking buffer). Cells are washed two times with PBS plus 0.2% TX-100, and stained with 10 uM propidium iodide (PI) for 20-25 minutes for cell number measurement (1:500 dilution of Hoescht staining is also added for IN Cell imaging). The plates are scanned on the Acumen Explorer laser scanning instrument (TTP Labtech) using the 488nm laser for simultaneous excitation of the Alexa-488 and PI. […] Fluorescence emission from the PI stain is selected using a 575-640 nm band pass filter. The normalized phospho-S6 staining is calculated as the ratio of the integrated Alexa 488 intensity divided by the integrated PI intensity for the single concentration rapamycin control (7.5 nM) and DMSO columns. […] Inhibition of the pathway is defined based on the normalized phospho-S6 intensity in rapamycin treated cells. Active cells are defined as those with a normalized phospho-S6 staining above this threshold, and each treatment is reported as the % positive cells in the well, where thresholds are defined by selecting wells with the highest and lowest signal and differentiating between the % non-active and % active populations. In addition to the pathway specific phospho-S6 endpoint, the number of PI stained cells from the Acumen is recorded as a measure of cell viability. […]
In general terms: In qHTS, concentration-response curves come from the screen itself.
In the case of `CCc1ccc(OCC(=O)Nc2ccc3oc(-c4ccc(OC)cc4)nc3c2)cc1`, the activity change, negative = inhibition was 7.33%.

As for `CCNC(=O)c1c(NC(=O)c2nc(S(=O)(=O)CC)ncc2Cl)sc2c1CCCC2`, the Potency was 1.31 µM (active).

On to `Cc1cc(C)c(-c2n[nH]c3c2C(c2ccccc2F)N(Cc2ccco2)C3=O)c(O)c1` (stereo not given), for which the activity change, negative = inhibition was 2.41%.

`Cc1ccccc1CN1C(=O)C(O)(CC(=O)c2ccccc2)c2cc(Cl)ccc21` (stereo not given): the activity change, negative = inhibition is -65.2%.

In the case of `Cc1ccc(-n2c(=O)c3ccc(C(=O)NCc4ccco4)cc3n(Cc3ccc(Cl)cc3)c2=O)cc1`, the Potency is 9.27 µM (active).

Consider `CCCCN(C)C(=O)CSc1c2c(nc3ccc(Cl)cc13)CCCC2`, for which the activity change, negative = inhibition was -13.3%.

`COc1ccc(NC(=O)c2c(C)oc3ccc(O)c(CN4CCCC(C)C4)c23)cc1Cl` (stereo not given): the Potency is 9.27 µM (active).

As to `CCOc1cc(CNc2ccc(O)cc2)ccc1OCc1ccc(Cl)cc1`, the activity change, negative = inhibition was -17.1%.

Regarding `CCOc1cc(C2CC(=O)Nc3cc4c(cc32)OCCO4)ccc1O` (stereo not given), the activity change, negative = inhibition is 3.9%.

Take `CCN1CCN(C(=O)Cn2ncc3c4ccccc4n(Cc4c(C)cc(C)cc4C)c3c2=O)CC1`: the activity change, negative = inhibition was -17.5%.

As to `COc1ccc(N(Cc2ccccc2)C(=O)c2nc(S(C)(=O)=O)ncc2Cl)cc1`, the Potency is 1.85 µM (active).

Regarding `COc1ccc(CC(=O)Nc2sc3c(c2C(=O)Nc2cccc(C)c2)CCCCC3)cc1`, the Potency is 4.14 µM (active).

Consider `CCC1CCc2nc3sc(C(=O)Nc4ccc(C)cc4)c(N)c3cc2C1` (stereo not given), for which the Potency was 8.26 µM (active).

Take `CCOC(=O)c1sc2ccccc2c1S(=O)(=O)Nc1ccc(CC)cc1`: the activity change, negative = inhibition was -9.52%.

Regarding `CC1CCCN(CCCNC(=O)c2ccc3c(c2)N(Cc2ccc(Cl)cc2)C(=O)c2ccccc2S3(=O)=O)C1` (stereo not given), the Potency was 13.1 µM (active).

Take `O=C(c1ccc(CS(=O)c2ccccc2Cl)o1)N1CCN(c2cccc(Cl)c2)CC1` (stereo not given): the Potency was 0.521 µM (active).

For the molecule `CC(C)(C)OC(=O)N1CCC(c2c(C(=O)NCCN3CCC(Cc4ccccc4)CC3)cnn2-c2cccc(Cl)c2)CC1`, the activity change, negative = inhibition was -98.8%.

Turning to `COc1cccc(-c2nc(S(=O)(=O)c3ccc(Cl)cc3)c(NCc3ccccc3)o2)c1`, the activity change, negative = inhibition came out at 29.5%.

Regarding `CCCCOC(=O)c1ccc(NC(=O)c2ccc3c(c2)CCN3S(=O)(=O)c2ccccc2)cc1`, the activity change, negative = inhibition is -14.2%.

As to `CS(=O)c1ccc(-c2nc(-c3ccc(F)cc3)c(-c3ccncc3)[nH]2)cc1` (stereo not given), the activity change, negative = inhibition is -5.71%.

Turning to `O=C(CCS(=O)(=O)c1nc(-c2cccs2)cc(C(F)(F)F)n1)Nc1cccc(O)c1`, the activity change, negative = inhibition is -112%.

On to `Cc1cccc(-c2nc3c(cnn3-c3ccccc3)c(=O)n2-c2ccc(Br)cc2)c1`, for which the activity change, negative = inhibition is -37.3%.

In the case of `COc1ccc(S(=O)(=O)Nc2ccc3oc4c(c3c2)CCCC4)cc1`, the activity change, negative = inhibition stood at 1.17%.

On to `CCc1nn(CC(=O)NCc2ccccc2)c(=O)c2cccn12`, for which the activity change, negative = inhibition is 5.81%.

For the molecule `CCc1ccc(S(=O)(=O)N(C(=O)c2ccncc2)c2ccc3oc(C)c(C(=O)OC)c3c2)cc1`, the Potency is 11.7 µM (active).

Take `COc1ccc2c(c1)CC(C(=O)Nc1cc(Cl)ccc1C)CO2` (stereo not given): the activity change, negative = inhibition was -12.5%.

Regarding `CC(=O)Nc1ccc(NC(=O)c2nc(S(=O)(=O)Cc3ccc(F)cc3)ncc2Cl)cc1`, the Potency was 2.61 µM (active).

For `O=C(NCc1ccccc1)c1ccc2c(c1)N(Cc1ccccc1F)C(=O)c1ccccc1S2=O` (stereo not given), the activity change, negative = inhibition is -33%.

Turning to `COc1cc(C(=O)n2nc(C)c(Sc3ccc(Cl)cc3)c2C)cc(OC)c1OC`, the activity change, negative = inhibition was -8.63%.

For the molecule `COc1ccc(OCC(=O)NCc2ccc3c(c2)CCN3C(=O)c2cccc(C)c2)cc1`, the activity change, negative = inhibition was -87.8%.

For the molecule `CCCCS(=O)(=O)c1oc(-c2ccc(F)cc2)nc1S(=O)(=O)c1ccccc1`, the activity change, negative = inhibition was -151%.

On to `COC(=O)c1ccccc1NC(=O)CCS(=O)(=O)c1nc(-c2ccc3c(c2)OCO3)cc(C(F)(F)F)n1`, for which the activity change, negative = inhibition was -88.3%.

Turning to `COc1ccc2c(CNCCc3cccs3)c(C(=O)O)n(Cc3ccc(F)cc3Cl)c2c1`, the activity change, negative = inhibition is -51.9%.

Regarding `O=c1c(-c2cc(-c3ccc(F)cc3)nc3c2COc2ccc(Cl)cc2-3)coc2ccc(F)cc12`, the activity change, negative = inhibition was 7.23%.

For the molecule `COc1cc(Br)ccc1C1C(C(=O)Nc2ccc(C)cc2C)=C(C)Nc2nnnn21` (stereo not given), the activity change, negative = inhibition is -23.7%.

Consider `CCN1CCN(c2ccc(NS(=O)(=O)c3c(C)nc4sccn4c3=O)cc2Cl)CC1`, for which the activity change, negative = inhibition is -78.4%.

As for `Cc1cccc(OCC(=O)Nc2ccc(-c3nc4cc(C)ccc4o3)c(O)c2)c1`, the Potency was 6.56 µM (active).

`CC(C)CCNc1nc(Nc2ccccc2)c2cnn(C)c2n1`: the activity change, negative = inhibition was 17.1%.

For the molecule `Cc1ccc(C)c(NC(=O)Nc2cc3c(cc2N2CCCCC2)n(C)c(=O)n3C)c1`, the activity change, negative = inhibition was 3.56%.

For `O=C(CS(=O)(=O)c1cccc2nsnc12)NCc1ccc(Cl)cc1`, the activity change, negative = inhibition was 10.4%.

Source of the values: PubChem BioAssay AID651784 (National Center for Advancing Translational Sciences (NCATS), 2012).
